# Source: PubChem
# This is a sample that favours compounds with a hit; in the whole collection about 2.4% have one here.
# Pol beta inh: blocks human DNA polymerase beta activity; P06746; AID 485314; actives 1.3% (n = 340,000); Potency, µM (series often up to 114 µM), inactives show at the highest dose activity change, negative = inhibition, actives largely listed as inhibitors; Pol beta primer extension/strand displacement, fluorescence kinetic; also: % is scaled to controls: 0 for no effect and ±100 for the full control effect
#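 Values derive from four-parameter Hill fits of normalized kinetic data: reads at 0 and 10 min following addition of 50 nM substrate to 10 nM Pol beta preincubated 15 min with compound.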
# TDP1 block: inhibitors of human tyrosyl-DNA phosphodiesterase TDP1; Q9NUW8; recombinant TDP1, AlphaScreen DNA substrate cleavage; Potency, µM (doses to about 130 µM), inactives show top-dose activity change, negative = inhibition, most hits filed as inhibitors; actives 0.28% (n = 350,000); AID 485290; also: % is scaled to controls: 0 for no effect and ±100 for the full control effect; nearly all actives have a fitted effect of over 40% in size
#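 Enzyme-compound mixtures sat 15 min at room temperature, followed by a 5 min reaction with 15 nM final substrate and 10 min with AlphaScreen beads. Recombinant human Tdp1 was used at 1 nM final.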
# POLK inh: DNA polymerase kappa (human) inhibition; Potency, µM (top dose mostly 107 µM), inactives show at the highest dose activity, negative = inhibition, actives largely listed as inhibitors; AID 588579; actives 0.53% (n = 400,000); Q9UBT6; purified Pol kappa, fluorescent DNA synthesis assay, 10 min; also: % is scaled to controls: 0 for no effect and ±100 for the full control effect
#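 Readout: fluorescence, taken kinetically at 0 and 10 min. Conditions: 10 nM Pol kappa, 15 min RT compound preincubation, 50 nM substrate final. Controls: enzyme-free buffer wells.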
# FEN1 inhibitor: blocks human flap endonuclease 1 | actives 0.35% (n = 390,000) | Recombinant FEN1 flap cleavage, fluorescence, 15 min | Potency, µM (doses to about 114 µM), for the others: at the top dose activity change, negative = inhibition, most hits filed as inhibitors | AID 588795; also: % is scaled to controls: 0 for no effect and ±100 for the full control effect; nearly all actives have a fitted effect of over 65% in size
#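 Steps: FEN1 (10 nM) dispensed; compound added by pin tool; 15 min at room temperature; substrate added to 50 nM final; reads at 0 min and 15 min; data normalized and fitted (four-parameter Hill).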
# Pol eta inh: DNA polymerase eta (human) inhibition | actives 1.2% (n = 390,000) | AID 588591 | Potency, µM (top dose mostly 114 µM), for the others: at the top dose activity change, negative = inhibition, usual class: inhibitors | Q9Y253 | recombinant Pol eta, fluorescent DNA replication assay; also: % is scaled to controls: 0 for no effect and ±100 for the full control effect
# Target sequence (Q9Y253 whole entry, looked up): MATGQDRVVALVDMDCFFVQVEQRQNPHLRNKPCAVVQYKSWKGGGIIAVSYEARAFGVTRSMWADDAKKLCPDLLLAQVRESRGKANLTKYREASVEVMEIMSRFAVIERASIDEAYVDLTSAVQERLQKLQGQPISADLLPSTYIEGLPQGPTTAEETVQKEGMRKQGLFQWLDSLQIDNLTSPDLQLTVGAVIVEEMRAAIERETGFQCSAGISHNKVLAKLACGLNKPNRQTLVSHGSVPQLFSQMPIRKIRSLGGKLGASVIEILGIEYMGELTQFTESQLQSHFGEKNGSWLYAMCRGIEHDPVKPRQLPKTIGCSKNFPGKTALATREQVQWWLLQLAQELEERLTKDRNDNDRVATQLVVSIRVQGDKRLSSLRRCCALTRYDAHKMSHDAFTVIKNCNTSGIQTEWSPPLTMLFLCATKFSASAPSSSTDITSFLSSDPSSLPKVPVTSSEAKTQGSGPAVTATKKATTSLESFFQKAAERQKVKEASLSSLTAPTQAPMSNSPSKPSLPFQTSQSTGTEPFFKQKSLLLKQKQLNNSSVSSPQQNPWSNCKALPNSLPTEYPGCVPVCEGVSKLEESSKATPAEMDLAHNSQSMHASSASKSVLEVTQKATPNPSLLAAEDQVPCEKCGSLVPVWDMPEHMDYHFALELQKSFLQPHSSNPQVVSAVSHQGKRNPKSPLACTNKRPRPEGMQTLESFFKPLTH
#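 Pol eta at 10 nM preincubated with compounds 15 min at room temperature; reaction started with fluorescent substrate (50 nM final) and read kinetically at 0 and 10 min.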
# POLI inh: inhibitors of human DNA polymerase iota; Potency, µM (doses to about 115 µM), for inactives: top-dose activity, negative = inhibition, hits mostly inhibitors; Q9UNA4; actives 1% (n = 390,000); AID 588590; Pol iota fluorescent replication assay, 10 min
#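 Fluorescent replication assay read twice, at 0 min and 10 min after adding 50 nM (final) substrate. Enzyme (10 nM) and compounds were first incubated 15 min at room temperature; enzyme-free buffer wells were negative controls.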
# Active calls of the source: *; i = inactive; ? = inconclusive; nt = no result shown; [ ] = remark or other dose. Calls follow the shape of the dose curve; as a rule, active = well fitted curve in the direction sought with a large enough effect; inconclusive = small, poorly fitted or top-dose-only effect, or another doubt; inactive = no such curve, though single readings can be large; an effect the other way counts as inactive or inconclusive. Potency is read from the fitted curve at half-maximal effect.
SMILES,Pol beta inh,TDP1 block,POLK inh,FEN1 inhibitor,Pol eta inh,POLI inh
CCCCC(=O)Nc1ccc(OCc2cc(=O)n3c(C)csc3n2)cc1,14%,1%,-5%,18%,-8%,7%
O=[N+]([O-])c1ccc(Nc2ccccc2)c2nonc12,5%,nt,4%,-17%,-14%,10%
NC(=S)N=Nc1ccc(NN=C(N)N)cc1,-4%,nt,?,50µM*,-14%,?
CN1/C(=C/c2cc[n+](C)c3ccccc23)C=Cc2ccccc21,32µM*,10%,-17%,45µM*,-18%,27%
CC(=O)N1CCc2c(sc(NC(=O)c3ccc([N+](=O)[O-])o3)c2C(N)=O)C1,nt,nt,nt,nt,50µM*,nt
COc1cc(/C=N\NC(=O)c2ccc(C)nc2)ccc1OC(=O)c1ccc2c(c1)OCO2,20µM*,5%,3%,2%,?,-12%
CC(=O)Nc1cccc(-n2cc3c(c2-c2ccccc2Cl)c(=O)n(C)c(=O)n3C)c1,27%,7%,89µM*,8%,8%,?
COc1ccc(-n2c(=O)c3c(c4cc(OC)ccc4n3C)n(CCC(C)C)c2=O)cc1,5%,-3%,3%,3%,-10%,-10%
Cc1ccc(NC(=O)COc2ccc(/C=N/NC(=O)CSCc3ccccc3)cc2)cc1,?,56µM*,-9%,0%,-5%,?
CCCCn1c(N)c(N(CC(C)C)C(=O)c2cc(=O)[nH]c3ccccc23)c(=O)[nH]c1=O,nt,0%,-9%,9%,5%,24%
C=CCn1c(SCC(C)=O)nc2scc(-c3ccco3)c2c1=O,10µM*,8%[0.0935 µM],?,?,40µM*,?
COc1ccc(N(C(=O)c2ccc(OC)c(OC)c2)S(=O)(=O)c2ccc(Cl)cc2)cc1,-2%,0%[12.3 µM],79µM*,89µM*,-16%,89µM*
Cc1ccccc1CNCc1c(C(=O)O)c(C)n(Cc2ccc(F)cc2Cl)c1C,31%,8%,3%,-3%,2%,-6%
CCSCCCn1[nH]c2ccccc2c1=O,nt,nt,nt,nt,-21%,nt
Cc1ccc(NC(=O)Cn2c(=O)n(CCc3ccccc3)c(=O)c3sc4ccccc4c32)cc1C,10%,1%,2%,-2%,-18%,22%
CCOc1ccc(S(=O)(=O)Nc2ccc(C(=O)N/N=C(\C)c3ccc(-n4ccnc4)cc3)cc2)cc1,5%,9%,-11%,-5%,15%,0%
N#C/C(=C\c1ccc(-c2cc(Cl)ccc2Cl)o1)C(=O)Nc1cccc2ncccc12,nt,nt,-7%[60.1 µM],?,nt,nt
COc1ccccc1CCNC(=O)Cn1ccc2cc(S(=O)(=O)N3CCCC3)ccc21,3%,0%,-12%,1%,-7%,25%
CCCCCCCCCCCCCCCC[n+]1ccc(/C=C/c2c[nH]c3ccccc23)c2ccccc21,nt,nt,95%,50µM*,nt,i
Cc1cccc(-n2nc(C)c(C(=O)Nc3cc(C)ccc3C)c2-n2cccc2)c1,0%,5%,-22%,-3%,-18%,7%
O=C(Nc1nccs1)c1ccc(Br)o1,-18%,5%,-1%[60.1 µM],-10%,1%,30%
COc1cc(O)c2c(c1)C(=O)c1cc(C)cc(O)c1C2=O,nt,10%[56.1 µM],?,nt,nt,nt
COc1cc(N=Nc2cccc(S(N)(=O)=O)c2)c2ccccc2c1N,?,9%,-26%,45µM*,?,?
CCOC(=O)C1CCCN(C(=O)c2cc3c(=O)n(C)c4ccccc4c3s2)C1 (stereo unspecified),-28%,7%,-5%,-10%,-4%,7%
O=C(/C=C/c1ccc(Cl)cc1)NC(=S)Nc1ccccc1C(=O)O,?,4%,-12%,-3%,56µM*,?
SMILES,Pol beta inh,TDP1 block,POLK inh,FEN1 inhibitor,Pol eta inh,POLI inh
CCC1CN(C(=O)N2CCC(C(=O)NCc3cccc(F)c3)CC2)c2cc(C)ccc2O1 (stereo unspecified),-23%,1%,?,?,-8%,79µM*
Cc1cc(=O)n2[nH]c(C)c(-c3ccccc3)c2n1,1%,-2%,0%,-1%,-21%,29%
COc1cc2c(NC3CCN(C)CC3)nc(N3CCCN(C)CC3)nc2cc1OCCN(C)CCN(C)C,nt,nt,-20%,?,nt,-26%
COC(=O)NC(CC(C)=O)c1cccc(F)c1 (stereo unspecified),nt,-3%[21 µM],nt,nt,nt,nt
CC1(OC(=O)c2cccs2)C(=O)C=C2C=C(C3CC3)OC=C2C1=O (stereo unspecified),nt,1%,-19%,-21%,?,?
CC(=O)N1CCc2cc(S(=O)(=O)NC(C(=O)NC3CCCc4ccccc43)C(C)C)ccc21 (stereo unspecified),32µM*,-2%,-11%,7%,-9%,-14%
CCOC(=O)N1CCN(C(=O)CCSc2ccccc2)CC1,0%,5%,-18%,-12%,-8%,26%
O=C(NCCCc1nc2ccccc2n1CCCCOc1ccccc1)C1CCCCC1,nt,0%,5%,-5%,nt,35%
Cc1cc(/C=C2\SC(=S)NC2=O)c(C)n1-c1ccccc1,?,4%,?,-8%,50µM*,?
O=c1c2ccccc2sc2ccc(NCCCN3CCOCC3)cc12,nt,nt,5%,45µM*,?,?
COc1ccc(-n2c(Cc3cccn3C)nnc2SCC(=O)NCc2ccco2)cc1,40µM*,3%,?,10%,-7%,?
CSc1ccc(/C=C2\C(=N)N3N=C(CC(=O)N4CCOCC4)SC3=NC2=O)cc1,3%,4%,?,17%,-24%,?
COc1ccccc1OC(C)C(=O)Nc1cccc(-c2nc3ccccc3o2)c1 (stereo unspecified),50µM*,nt,?,?,?,89µM*
CCO[C@H]1OC(C(=O)N2CCN(Cc3ccc4c(c3)OCO4)CC2)=C[C@@H](C2CC2)[C@@H]1CCCO,6%,0%,-13%,-1%,-2%,5%
Cc1c2ccccc2nc2c(F)c(NC(C)C)c(F)c(F)c12,3%,1%,?,-20%,-3%,18µM*
C[C@@H]1NC(=O)c2cc([N+](=O)[O-])cc(I)c2OCC[C@@H](C(=O)NC(CC(=O)O)C(N)=O)NC(=O)[C@H](CCC(=O)O)NC1=O (stereo partly specified),-7%,-3%,?,1%,18µM*,?
CC1(C)OC(=O)C(=CNc2cccc(O)c2)C(=O)O1,19%,0%,0%,-16%,-11%,27%
COc1ccc(-c2csc(NC(=O)c3ccccc3NS(=O)(=O)c3ccc(C)cc3)n2)cc1,?,2%,?,?,20µM*,32µM*
